{
  "source": "PubChem BioAssay (EPA / NIEHS)",
  "note": "Results filed as inconclusive are left out. Active and inactive are the calls of the source. How the source made its calls: active means hit-call score of the fitted dose curve at least 0.9, where 1 is the maximum; inconclusive means response in the unintended direction; inactive means score below 0.9.",
  "data": [
    {"assay": "CCTE_Deisenroth_AIME_384WELL_CTox_Active: Cytotoxicity Assessment (CTOX) in CCTE's 384-well Estrogen Receptor Transactivation Assay with AIME metabolic competence (metabolism positive), Deisenroth Lab (AID 2284037);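 further: chemicals first conditioned 2 h by alginate-bound induced rat liver S9 before cells; activity means signal loss indicating cell death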", "outline": "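Chemicals pre-incubated 2 hours with alginate-immobilised phenobarbital/beta-naphthoflavone-induced male Sprague Dawley rat liver S9, then conditioned medium applied 24 hour to VM7Luc4E2 cells. Viability by fluorogenic protease substrate; 10-point series 0.002 - 200 uM.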", "values": [
      {"smiles": "C#CCC1=C(C)C(OC(=O)C2C(C=C(C)C)C2(C)C)CC1=O", "note": "(stereo not given)", "outcome": "inactive"},
      {"smiles": "O=C(O)c1cc(Oc2ccc(C(F)(F)F)cc2Cl)ccc1[N+](=O)[O-]", "outcome": "inactive"},
      {"smiles": "N#CSCSC#N", "outcome": "inactive"},
      {"smiles": "COP(=O)(NC(C)=O)SC", "note": "(stereo not given)", "outcome": "inactive"},
      {"smiles": "CCOP(=S)(OCC)Oc1ccc2c(C)c(Cl)c(=O)oc2c1", "outcome": "inactive"},
      {"smiles": "O=[N+]([O-])c1cc(C(F)(F)F)c(Cl)c([N+](=O)[O-])c1Nc1ncc(C(F)(F)F)cc1Cl", "AC50": "100 µM (active)"},
      {"smiles": "CN(C)[C@@H]1C(=O)C(C(N)=O)=C(O)[C@@]2(O)C(=O)C3=C(O)c4c(O)cccc4[C@@](C)(O)[C@H]3[C@H](O)[C@@H]12", "outcome": "inactive"},
      {"smiles": "CC(COc1ccc(Oc2ccccc2)cc1)Oc1ccccn1", "note": "(stereo not given)", "outcome": "inactive"},
      {"smiles": "CON=C(C(=O)OC)c1ccccc1CON=C(C)c1cccc(C(F)(F)F)c1", "AC50": "19.8 µM (active)"},
      {"smiles": "CC1=NNC(=O)N(/N=C/c2cccnc2)C1", "outcome": "inactive"}
    ]}
  ]
}
